Among all 340,000 compounds or so, about 5,100 (1.5%) were called active. The sample holds actives, similar compounds and a random draw of the others, so the mix is not that of the screen.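 How the source made its calls: active means mean Tm shift, scaled 0 neutral to 100 positive control, at about 1.3% or above, every replicate too (limit read from the data); inconclusive means no clear call, values can overlap the other calls; inactive means the rest.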

Sequence of Fibroblast growth factor 22 (Homo sapiens) (Q9HCT0 whole entry, looked up): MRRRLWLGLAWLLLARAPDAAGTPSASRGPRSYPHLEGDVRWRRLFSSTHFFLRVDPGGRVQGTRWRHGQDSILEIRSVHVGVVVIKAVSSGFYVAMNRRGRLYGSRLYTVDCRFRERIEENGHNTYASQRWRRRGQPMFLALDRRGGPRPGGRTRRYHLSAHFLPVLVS

This assay concerns the target Fibroblast growth factor 22 (Homo sapiens) (UniProt Q9HCT0). In words: FGF22 ligand-induced thermal stabilization – biophysical, thermal shift, single point, FGF22 synaptogenesis inhibitor project, primary screen (AID 651658). The conditions noted are these: recombinant FGF22 thermal shift, SYPRO orange fluorescence; at 9.99 µM; active compounds read high; percent of sucrose octasulfate shift, DMSO zero.
In the case of `CO[C@@H]1CN(C)C(=O)c2ccc(NC(=O)Nc3ccccc3)cc2OC[C@@H](C)N(C(=O)CN(C)C)C[C@H]1C`, the activity (Tm shift, normalised) is -0.352% (inactive). The same measure for `O=C(C[C@@H]1CC[C@@H]2[C@H](COC[C@H](O)CN2C(=O)C2CC2)O1)NCc1ccncc1`: 0.141% (inactive); for `CCC1C(=O)NCCN1C(=O)c1ccc2nc(Cc3ccc(OC)cc3)oc2c1` (stereo not drawn): 0.064% (inactive). Take `COc1cccc(NCCC(=O)c2cccc([N+](=O)[O-])c2)c1`: the activity (Tm shift, normalised) is 43.4% (active). The same measure for `CO[C@H](CN(C)C(=O)c1cnccn1)[C@@H](C)CN([C@@H](C)CO)S(=O)(=O)c1ccccc1`: 0.08% (inactive); for `CC(C)NC(=O)N(C)C[C@H]1Oc2ccc(NC(=O)CCCCCC(=O)Nc3ccccc3N)cc2C(=O)N([C@@H](C)CO)C[C@@H]1C`: -0.213% (inactive); for `Cc1nnc(SC(C(=O)Nc2cc(Cl)cc(Cl)c2)c2ccccc2)[nH]c1=O` (stereo not drawn): 1.39% (active). Next, `COc1ccc2c3c(n(C)c2c1)[C@H](CO)N(C(C)=O)CC31CCN(Cc2cccnc2)CC1`: -0.052% (inactive); `CCOc1ccc2sc(NS(=O)(=O)c3ccc(N)cc3)nc2c1`: 0.571% (inactive). Consider `NS(=O)(=O)c1ccc(NC(=O)COC(=O)c2c3c(nc4ccccc24)/C(=C\c2ccc4c(c2)OCO4)CCC3)cc1`, for which the activity (Tm shift, normalised) was -0.081% (inactive). As for `O=C(COC(=O)c1cc2c(s1)CCCC2)NCc1ccccc1Cl`, the activity (Tm shift, normalised) was 2.24% (active). As for `CCC(=O)N(C)C[C@@H]1Oc2ncc(C#CCc3ccccc3)cc2C(=O)N([C@H](C)CO)C[C@H]1C`, the activity (Tm shift, normalised) was -0.313% (inactive). Next, `CCn1ccnc1CN(C)C(=O)c1ccc2nc(Cc3ccc(OC)cc3)oc2c1`: 1.62% (active); `Cc1noc(C)c1NC(=O)Nc1ccc2c(c1)C(=O)N([C@H](C)CO)C[C@@H](C)[C@@H](CN(C)S(=O)(=O)c1ccc(Cl)cc1)OCCCC[C@H](C)O2`: -0.533% (inactive); `O=[N+]([O-])c1ccc2c(c1)C(O)n1nc(-c3ccccc3)nc1S2` (stereo not drawn): 0.035% (inactive).

For `Cc1ccc(C(=O)Nc2nc3ccc(Cl)cc3s2)o1`, the activity (Tm shift, normalised) was 0.029% (inactive).

Turning to `O=C(NC1Cc2ccccc2C1)[C@@H]1[C@@H](CO)[C@@H]2Cn3c(ccc(C4=CCCC4)c3=O)[C@H]1N2CC1CC1`, the activity (Tm shift, normalised) is 0.451% (inactive). Next, `CO[C@H]1CN(C)C(=O)c2ccc(NC(=O)c3ccno3)cc2OC[C@@H](C)N(S(C)(=O)=O)C[C@H]1C`: 0.142% (inactive); `CCC1([N+](=O)[O-])COC(c2ccc(C(C)C)cc2)OC1` (stereo not drawn): 0.068% (inactive); `Cc1cccc(S(=O)(=O)N2C[C@@H](O)COC[C@H]3O[C@H](CC(=O)Nc4ccc(-c5ccccc5)cc4)CC[C@@H]32)c1`: 1.98% (active). Consider `CCc1nnc(NS(=O)(=O)c2ccc(NC(=S)NC(=O)/C=C/c3cccs3)cc2)s1`, for which the activity (Tm shift, normalised) is 43.7% (active). As for `CCOc1ccc(CCNC(=O)Nc2ccccc2)cc1OCC`, the activity (Tm shift, normalised) is -0.025% (inactive). The same measure for `COc1ccccc1C(=O)Nn1c(-c2cccs2)nc2ccccc2c1=O`: 43.8% (active). The same measure for `Cc1nc(SCc2ccc(F)cc2)c([N+](=O)[O-])[nH]1`: -0.03% (inactive).

Consider `COc1cccc(S(=O)(=O)N[C@@H]2C=C[C@H](CC(=O)NC3CCC3)O[C@H]2CO)c1`, for which the activity (Tm shift, normalised) was 0.557% (inactive). Next, `C[C@@H](NC(=O)C[C@H]1C=C[C@H](NC(=O)C2CCOCC2)[C@H](CO)O1)c1ccccc1`: -0.059% (inactive); `C[C@H]1CN([C@@H](C)CO)C(=O)Cc2cc(NC(=O)Cc3cn(C)c4ccccc34)ccc2O[C@@H]1CN(C)Cc1ccccc1`: 1.38% (active). Regarding `C[C@H]1CN([C@@H](C)CO)C(=O)CCCn2nncc2CO[C@@H]1CN(C)S(=O)(=O)c1ccccc1C#N`, the activity (Tm shift, normalised) is -0.468% (inactive). Next, `Cn1c(=O)c2cc(S(=O)(=O)NCCC(=O)Nc3ccc(F)cc3F)ccc2n(C)c1=O`: 43.3% (active); `COc1cccc(CNC(=O)c2n[nH]c3ccccc23)c1`: 0.239% (inactive). Turning to `O=C(CN1CCCCCC1)Nc1ccc(Br)cc1[N+](=O)[O-]`, the activity (Tm shift, normalised) was -0.021% (inactive).

For the compound `CN(C)c1ccc(/C=N/Nc2cc(N3CCOCC3)nc(N3CCOCC3)n2)cc1`, the activity (Tm shift, normalised) was 43.5% (active). Turning to `CCCCCOc1ccc(/C=C/C(=O)NCCc2nc3ccccc3[nH]2)cc1OC`, the activity (Tm shift, normalised) is 0.206% (inactive).

As for `CN(Cc1ccccc1)S(=O)(=O)c1nnc(NC(=O)c2ccccc2F)s1`, the activity (Tm shift, normalised) was -0.151% (inactive). The same measure for `CC(=O)N1c2ccc(S(=O)(=O)N3CCC(C(=O)NC4CCCCC4C)CC3)cc2CC1C` (stereo not drawn): 0.24% (inactive); for `COc1ccc(-c2cc(=O)oc3cc(OCC(=O)N[C@@H](Cc4c[nH]c5ccccc45)C(=O)O)ccc23)cc1`: 2.9% (active); for `CCCNC(=O)N(C)C[C@H]1Oc2ncc(-c3ccccc3F)cc2C(=O)N([C@@H](C)CO)C[C@H]1C`: 0.186% (inactive). Take `CNC[C@H]1Oc2ccc(NC(=O)C3CCCCC3)cc2C(=O)N([C@H](C)CO)C[C@@H]1C`: the activity (Tm shift, normalised) was -0.27% (inactive). In the case of `C[C@@H]1CN([C@H](C)CO)S(=O)(=O)c2ccc(C#CC3(O)CCCC3)cc2O[C@@H]1CN(C)C(=O)c1cccnc1`, the activity (Tm shift, normalised) is -0.011% (inactive). The same measure for `COc1ccc2c(C)cc(SCC(=O)NCC3CCCO3)nc2c1` (stereo not drawn): 0.011% (inactive). Consider `O=C(C[C@@H]1CC[C@@H](NC(=O)c2ccc3c(c2)OCO3)[C@H](CO)O1)NCc1ccc(F)cc1`, for which the activity (Tm shift, normalised) was -0.125% (inactive). Next, `Cc1ccccc1NC(=O)Cc1nc(COC(=O)CNC(=O)c2ccc(Cl)cc2Cl)cs1`: 0.003% (inactive); `Cc1ccc(CN2CCN(Cc3ccccc3-c3ccco3)CC2CCO)o1` (stereo not drawn): 43.4% (active). Next, `CCNC(=O)Nc1ccc2c(c1)C(=O)N(C)[C@@H]1CC[C@H](CC(=O)NC3CCCCC3)O[C@H]1CO2`: -0.109% (inactive); `C[C@H](CO)N1C[C@H](C)[C@@H](CN(C)C(=O)C2CCOCC2)Oc2cc(-c3ccc(C(=O)N(C)C)cc3)ccc2S1(=O)=O`: -0.068% (inactive); `Cn1cccc1/C=C1\SC(=O)N(CC(=O)Nc2ccc(F)cc2)C1=O`: 43% (active).

On to `COc1ccc(Cc2nnc(N/N=C/c3ccccc3O)[nH]c2=O)cc1OC`, for which the activity (Tm shift, normalised) was 0.017% (inactive). Regarding `C[C@@H]1CCCCO[C@H](CN(C)C(=O)NC2CCCCC2)[C@H](C)CN([C@H](C)CO)C(=O)c2cc(NC(=O)c3ccncc3)ccc2O1`, the activity (Tm shift, normalised) is 0.182% (inactive). Next, `O=C(N[C@@H]1CC[C@@H](CC(=O)N2CCc3ccccc3C2)O[C@@H]1CO)C1CCOCC1`: -0.035% (inactive).

As to `CCCc1cn(CC[C@@H]2CC[C@@H](NC(=O)CCN3CCCCC3)[C@H](CO)O2)nn1`, the activity (Tm shift, normalised) is 0.083% (inactive). Regarding `CC(=O)c1ccccc1OCc1ccc(C(=O)c2ccccc2)cc1`, the activity (Tm shift, normalised) is -0.1% (inactive).

In the case of `O=C(C[C@H]1CC[C@@H]2[C@H](COC[C@@H](O)CN2C(=O)Nc2ccc(C(F)(F)F)cc2)O1)NCCc1ccncc1`, the activity (Tm shift, normalised) is -0.088% (inactive).

`C[C@H]1CN([C@@H](C)CO)S(=O)(=O)c2ccc(C#Cc3cccnc3)cc2O[C@H]1CN(C)C(=O)CN(C)C`: the activity (Tm shift, normalised) is -0.747% (inactive). Consider `CC(C)c1cc(C(=O)NC2CCCCCC2)c2ccccc2n1`, for which the activity (Tm shift, normalised) was -0.159% (inactive). The same measure for `Cc1noc(C)c1NC(=O)N(C)C[C@H]1OCCCC[C@H](C)Oc2ccc(NC(=O)Nc3ccc4c(c3)OCO4)cc2C(=O)N([C@H](C)CO)C[C@@H]1C`: -0.482% (inactive); for `O=C(C[C@H]1CC[C@H](NC(=O)c2ccc(F)cc2)[C@@H](CO)O1)NCCc1ccncc1`: -0.269% (inactive); for `O=C(Cn1c(N2CCN(C/C=C/c3ccccc3)CC2)nc2ccccc21)c1ccccc1`: 44% (active). The same measure for `CCCC#Cc1cnc2c(c1)C(=O)N([C@H](C)CO)C[C@H](C)[C@H](CN(C)C(=O)c1cnccn1)O2`: -0.197% (inactive); for `Cc1cc(C)cc(NC(=O)CN2C(=O)c3ccccc3C2=O)c1`: -0.094% (inactive); for `N#CCC(=O)NC(=O)NCC1CC1`: 45.2% (active). `O=C1CC(c2ccccc2)C(=O)N2C(=O)CC(c3ccccc3)C(=O)N12` (stereo not drawn): the activity (Tm shift, normalised) is -0.169% (inactive). Next, `COc1ccccc1NC(=O)N1C[C@@H](O)COC[C@H]2O[C@@H](CC(=O)NCc3ccccc3)CC[C@@H]21`: -0.018% (inactive). The same measure for `Cc1cc(C)cc(OCC(=O)NNC(=O)CCN2C(=O)c3ccccc3C2=O)c1`: 43.2% (active); for `CC(C)NC(=O)Nc1ccc2c(c1)C(=O)N([C@@H](C)CO)C[C@@H](C)[C@H](CN(C)C)OCCCC[C@H](C)O2`: -0.748% (inactive); for `NC(=O)c1ccc(NC(=O)COC(=O)c2c3c(nc4ccccc24)/C(=C\c2ccc4c(c2)OCO4)CCC3)cc1`: -0.321% (inactive). As for `COC(=O)C1=CN(c2ccc(F)c(F)c2)C=C(C(=O)OC)C1c1ccc([N+](=O)[O-])cc1`, the activity (Tm shift, normalised) was 0.128% (inactive). Next, `CO[C@@H]1CN(C)C(=O)c2cc(NC(=O)C3CC3)ccc2OC[C@@H](C)N(Cc2nccs2)C[C@@H]1C`: 0.295% (inactive); `CN1CCN(C(=O)c2ccc(-c3ccc(Br)cc3)o2)CC1`: -0.078% (inactive); `CC(C)CC#Cc1cnc2c(c1)C(=O)N([C@@H](C)CO)C[C@H](C)[C@@H](CN(C)C(=O)c1cccc(F)c1)O2`: -0.381% (inactive).

Take `C[C@H]1CN([C@@H](C)CO)S(=O)(=O)c2ccc(Br)cc2O[C@H]1CN(C)Cc1ccccn1`: the activity (Tm shift, normalised) was -0.079% (inactive). With `O=C(CN1CCOCC1)NC[C@@H]1N[C@@H](CO)[C@@H]1c1ccc(-c2ccccc2)cc1`, the activity (Tm shift, normalised) was 0.456% (inactive).

Take `C[C@H](CO)N1C[C@H](C)[C@@H](CN(C)C(=O)C2CCCCC2)Oc2cc(C3=CCCC3)ccc2S1(=O)=O`: the activity (Tm shift, normalised) is 0.195% (inactive). The same measure for `O=C(OCC(=O)N1CCN(C(=O)c2ccco2)CC1)c1ccc(Cl)c(Cl)c1`: -0.203% (inactive).

Regarding `COc1ccc(/C=N/NC(=O)c2ccccc2)cc1OS(=O)(=O)c1ccccc1`, the activity (Tm shift, normalised) was 43% (active). Take `Cc1ccc(S(=O)(=O)N(C)C[C@@H]2Oc3c(NC(=O)C4CC4)cccc3C(=O)N([C@H](C)CO)C[C@@H]2C)cc1`: the activity (Tm shift, normalised) is 0.051% (inactive).

As for `O=C(C1CC1)N1CCCCN2[C@H](C1)[C@@H](c1ccc(-c3cccc(F)c3)cc1)[C@@H]2CO`, the activity (Tm shift, normalised) is -0.119% (inactive). The same measure for `C[C@H]1CN([C@@H](C)CO)C(=O)Cc2cc(NC(=O)Cc3cn(C)c4ccccc34)ccc2O[C@H]1CN(C)Cc1ccccc1`: 1.01% (inactive); for `Cc1nn(-c2ccccc2)c(C)c1NC(=O)COC(=O)c1cc(Cl)ccc1O`: -0.058% (inactive).
